Test systems include DU-145 prostate; K-562 leukemia; MALME-3M melanoma; MDA-MB-231 breast; SF-268 CNS; SF-295 CNS; SF-539 CNS; UACC-257 melanoma; RXF 393 renal; M14 melanoma.
Holding throughout (assay): NCI-60 one-dose screen, 48 h (100 = growth as untreated, 0 = no growth, -100 = all killed)
Holding throughout (conditions): 10 µM unless noted

About 83,000 compounds went through this panel and 20% of them were active in at least one assay; those are over-represented in the sample as a whole.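 48-hour exposure, single concentration, 96-well plates; percent growth endpoint where 0 means no net growth. Active: below 10.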 A number with no mark means an inactive call. Calls of active or inactive are those of the source.

Growth data for 16 compounds are collected here from PubChem BioAssay (NCI).

As to `CCCCCc1ccc(S(=O)(=O)Nc2cc(-c3csc(NC(=O)CN4CCN(CCO)CC4)n3)ccc2OC)cc1`, the growth in the assay with DU-145 prostate was 49.1%; in the assay on K-562 leukemia, 2.84% (active); in the assay with MALME-3M melanoma, -80.9% (active); with MDA-MB-231 breast, 12.6%; in the assay with SF-268 CNS it was 59.8%; in the assay on SF-295 CNS, -23.1% (active). Moreover, the values for the growth in the assay with SF-539 CNS and in the assay on UACC-257 melanoma were -69.2% (active) and -31.4% (active), respectively.
On to `Oc1cccc2ccc(-c3nnc(SCc4ccc(O)c5ncccc45)o3)nc12`, for which the growth with DU-145 prostate is 22.1%; with K-562 leukemia, 14.6%; with MALME-3M melanoma it was -3.31% (active); with MDA-MB-231 breast, 26.6%; in the assay with SF-268 CNS, 23.4%; in the assay with SF-295 CNS, 3.94% (active). Besides, the growth in the assay with SF-539 CNS is 14.5%; in the assay with UACC-257 melanoma, 0.0475% (active).
Consider `CC/C(=C/c1c(O)cccc1OC)c1ccc2c(OC)cccc2[o+]1`, for which the growth with DU-145 prostate is 112%; in the assay on K-562 leukemia, 96.6%; in the assay on MALME-3M melanoma it was 105%; in the assay with MDA-MB-231 breast it was 102%; in the assay with SF-268 CNS, 100%; in the assay with SF-295 CNS it was 98.5%. The growth with SF-539 CNS was 98.5%; with UACC-257 melanoma, 101%.
With `Cc1ccc(-n2cc(/C=C/C(=O)c3ccc(O)cc3)c(-c3ccc(S(C)(=O)=O)cc3)n2)cc1`, the growth in the assay with DU-145 prostate was 82.8%; in the assay with K-562 leukemia, 17.8%; in the assay on MALME-3M melanoma, 44.9%; in the assay on MDA-MB-231 breast, 67.7%; with SF-268 CNS, 85.9%; in the assay on SF-295 CNS, 87.3%. The growth was 60.2% in the assay with SF-539 CNS and 93.5% with UACC-257 melanoma.
Take `C=C(C=O)[C@@H]1CC[C@]2(C)[C@H](CC=C3[C@H]4[C@@H](C)[C@H](C)CC[C@]4(C(=O)OC)CC[C@]32C)[C@@]1(C)CCC#N`: the growth with DU-145 prostate is 16.7%; in the assay with K-562 leukemia, 8.57% (active); in the assay on MALME-3M melanoma, -63.6% (active); in the assay with MDA-MB-231 breast, -21.9% (active); with SF-268 CNS, 20%; with SF-295 CNS, 7.53% (active). The growth with SF-539 CNS is -61.4% (active); in the assay on UACC-257 melanoma it was -20.3% (active).
Regarding `C=CCn1c(SCC(=O)Nc2ccc(C(=O)/C=C/c3ccc(Br)cc3)cc2)nnc1-c1c[nH]c2ccccc12`, the growth with DU-145 prostate was 91.6%; with K-562 leukemia, 66.8%; in the assay with MALME-3M melanoma it was 91%; in the assay on MDA-MB-231 breast, 86.2%; in the assay with SF-268 CNS, 70.7%; with SF-295 CNS it was 90.2%. Also, the growth in the assay on SF-539 CNS was 88.2%; in the assay with UACC-257 melanoma it was 107%.
As for `CCOC(=O)C1=NNC(c2ccc(Cl)cc2)C1C(=O)N1C(=S)NC(=O)C1CC(C)C` (configuration not stated), the growth with DU-145 prostate is 107%; with K-562 leukemia it was 98.4%; in the assay with MALME-3M melanoma it was 104%; with MDA-MB-231 breast, 86.2%; in the assay on SF-268 CNS, 98.3%; in the assay with SF-295 CNS it was 106%. Also, the growth with SF-539 CNS was 104%; in the assay with UACC-257 melanoma, 116%.
Turning to `COc1ccc2c(c1)Oc1nc(N)c(C#N)c(N)c1C2Sc1ccc(C)cc1` (configuration not stated), the growth in the assay with DU-145 prostate is -50% (active); in the assay with K-562 leukemia, 4.37% (active); in the assay on MALME-3M melanoma, -57% (active); in the assay on MDA-MB-231 breast it was -77.1% (active); with SF-268 CNS, 50%; in the assay on SF-295 CNS, 92.9%. For the same compound, the results for the growth with SF-539 CNS and in the assay on UACC-257 melanoma were -34% (active) and 9.55% (active), respectively.
`CCc1ccc(SC2c3ccc(N(CC)CC)cc3Oc3nc(N)c(C#N)c(N)c32)cc1` (configuration not stated): the growth is -86.3% (active) with DU-145 prostate; 1.74% (active) in the assay with K-562 leukemia; -40.8% (active) in the assay with MALME-3M melanoma; -83.8% (active) in the assay with MDA-MB-231 breast; -24.3% (active) in the assay with SF-268 CNS; -76.2% (active) in the assay with SF-295 CNS. Moreover, the growth in the assay with SF-539 CNS is -94.1% (active); in the assay with UACC-257 melanoma, 6.57% (active).
Consider `COc1c(N2CC3CCCNC3C2)c(F)cc2c(=O)c(C(=O)N/N=C/c3ccc(Br)cc3)cn(C3CC3)c12` (configuration not stated), for which the growth in the assay with DU-145 prostate was 85.5%; in the assay on K-562 leukemia, -18.5% (active); in the assay with MALME-3M melanoma, 82.8%; with MDA-MB-231 breast, 56.1%; with SF-268 CNS it was 82.4%; in the assay on SF-295 CNS, 101%. Moreover, the growth in the assay with SF-539 CNS was 72.7%; with UACC-257 melanoma, 100%.
As for `COc1ccc(Cn2cc3c(c2-c2cc(OC)c(OC)c(OC)c2)CCc2c(CN4CCCC4)noc2-3)cc1`, the growth with DU-145 prostate was 22.7%; in the assay with K-562 leukemia, 14%; with MALME-3M melanoma it was 19%; in the assay with MDA-MB-231 breast, 36.7%; in the assay with SF-268 CNS it was 46.5%; in the assay with SF-295 CNS, 12.1%. The growth is 0.316% (active) with SF-539 CNS and 77% with UACC-257 melanoma.
`CCCn1cnc2c(c1=N)C(c1ccc(F)cc1)c1sc3c(C)cccc3c1O2` (configuration not stated): the growth was 27.5% in the assay with DU-145 prostate; 5.29% (active) with K-562 leukemia; 47.1% in the assay on MALME-3M melanoma; 53% in the assay with MDA-MB-231 breast; -39% (active) with RXF 393 renal; 53.8% in the assay on SF-268 CNS. Besides, the growth in the assay with SF-295 CNS was -0.689% (active); in the assay on SF-539 CNS, -27.1% (active); in the assay on UACC-257 melanoma it was 70.8%; in the assay with M14 melanoma it was 9.53% (active).
With `COc1ccc(/C=N/NC(=O)c2cn(C3CC3)c3c(OC)c(N4CC5CCCNC5C4)c(F)cc3c2=O)cc1` (configuration not stated), the growth was 93.6% in the assay with DU-145 prostate; 7.92% (active) with K-562 leukemia; 90.4% with MALME-3M melanoma; 81.1% in the assay on MDA-MB-231 breast; 83.6% in the assay on SF-268 CNS; 103% in the assay with SF-295 CNS. For the same compound, the growth in the assay with SF-539 CNS was 35.5%; in the assay on UACC-257 melanoma it was 106%.
For the compound `O=C(NCc1ncc[nH]1)c1ccc(-c2nc3ccc4[nH]ncc4c3c3c2CCCC3)cc1`, the growth is 21.6% with DU-145 prostate; 14.7% in the assay on K-562 leukemia; -14.7% (active) in the assay on MALME-3M melanoma; 10% (active) with MDA-MB-231 breast; 3.81% (active) in the assay on SF-268 CNS; 31.5% in the assay on SF-295 CNS. Besides, the growth in the assay with SF-539 CNS was -2.48% (active); in the assay on UACC-257 melanoma, 27%.
For the compound `CCCCCc1ccc(S(=O)(=O)Nc2cccc(-c3csc(NC(=O)CNCCN(C)C)n3)c2)cc1`, the growth in the assay on DU-145 prostate is 84.8%; with K-562 leukemia, 9.48% (active); in the assay on MALME-3M melanoma, 74%; in the assay on MDA-MB-231 breast it was 93.5%; in the assay on SF-268 CNS, 78.6%; in the assay on SF-295 CNS, 95.5%. The growth in the assay on SF-539 CNS was 91.1%; in the assay with UACC-257 melanoma it was 96.1%.
Regarding `Cc1cc(C)cc(C(=O)Nc2cccc(C#Cc3cccc4[nH]nc(N)c34)c2)c1`, the growth was 71.9% in the assay on DU-145 prostate; 9.8% (active) in the assay on K-562 leukemia; 86.2% in the assay on MALME-3M melanoma; 40% with MDA-MB-231 breast; -10.9% (active) in the assay with RXF 393 renal; 55% in the assay on SF-268 CNS. Besides, the growth was 65% in the assay with SF-295 CNS, 38.6% in the assay with SF-539 CNS, 90.7% in the assay on UACC-257 melanoma and 43.5% in the assay on M14 melanoma.
